# Inconclusive results are not listed. A call without a number means that no potency is given here. Active and inactive are the calls of the source. Calls follow the shape of the dose curve; as a rule, active = well fitted inhibition curve with a large enough effect; inconclusive = small, poorly fitted or top-dose-only effect; inactive = no such curve, though single readings can be large or run the other way.
# Assay: Acumen qHTS Assay for Inhibitors of the mTORC1 Signaling Pathway in WT MEF Cells: Hit Validation; also: nearly all actives have a fitted effect of over 60% in size
# Conditions: Acumen imaging; series mostly up to 37.3 µM
# How it was run: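 Read-out is immunofluorescent phospho-rpS6 (Ser235/236) normalised to PI-stained cell number, reported as % active cells using a 7.5 nM rapamycin threshold. Cells: WT or Tsc2-/-, p53-/- MEFs, compound-exposed 24 h at 37C; PI count also tracks viability.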
# Potency is read from the fitted curve at half-maximal effect.
row,Structure (SMILES),Potency
1,O=C(NCCc1ccc(Cl)cc1)C(=O)NCC(c1cccs1)S(=O)(=O)c1cccs1 (stereo not given),inactive
2,COc1ccc(OCC(=O)Nc2ccc3nn(-c4ccc(OC)cc4)nc3c2)cc1,inactive
3,CCOC(=O)c1cnc2ccc(OCC)cc2c1NCCc1ccc(OC)c(OC)c1,inactive
4,COC(=O)c1ccccc1NC(=O)CSc1n[nH]c(CC(C)C)n1,inactive
5,O=C(NCCSc1c(-c2ccc(F)cc2)[nH]c2ccccc12)c1ccc(S(=O)(=O)N2CCOCC2)cc1,inactive
6,COc1ccc(C)cc1NC(=O)C(Cc1ccccc1)NS(=O)(=O)c1ccc(Br)s1 (stereo not given),inactive
7,CCCCN1C(=O)C(O)(c2c(C)[nH]c3ccccc23)c2cc(Br)ccc21 (stereo not given),inactive
8,CCCN1C(=O)C(Cc2nc3ccccc3c(=O)n2CC)c2cc(Br)ccc21 (stereo not given),inactive
9,COc1ccccc1N1CCN(Cc2cc(COC(C)C)c3cccnc3c2O)CC1,2.93 µM (active)
10,Cc1cccc(CS(=O)(=O)c2ncc(Cl)c(C(=O)Nc3nnc(C(C)C)s3)n2)c1,14.7 µM (active)
11,Cc1ccccc1Oc1nc2ccccn2c(=O)c1/C=C(\C#N)c1nc2ccccc2[nH]1,inactive
12,CC(C)(C)OC(=O)N1CCC(c2c(C(=O)NCCN3CCC(Cc4ccccc4)CC3)cnn2-c2cccc(Cl)c2)CC1,10.4 µM (active)
13,COc1cc(C)ccc1OCCn1c(-c2ccc(Cl)cc2)nc2ccccc2c1=O,inactive
14,COc1cc(OC)cc(C(=O)NCCc2csc(-c3cccc(C)c3)n2)c1,inactive
15,COc1ccc(S(=O)(=O)NCCc2sc3nc(-c4ccc(C)cc4)nn3c2C)cc1F,inactive
16,Cc1ccc(NC(=O)c2c(C)oc3ccc(O)c(CN(C)Cc4ccccc4)c23)c(C)c1,inactive
17,COc1ccc(N2CC(c3nc(-c4cc(OC)c(OC)c(OC)c4)no3)CC2=O)cc1Cl (stereo not given),inactive
18,Cc1cccc(CS(=O)(=O)c2ncc(Cl)c(C(=O)NCc3ccccc3)n2)c1,13.1 µM (active)
19,CCc1ccc(-c2nc(CSCC(=O)NCc3ccc(C)cc3)c(C)o2)cc1,inactive
20,CCc1ccc(NC(=O)C2CCCN(S(=O)(=O)c3cccc4cccnc34)C2)cc1 (stereo not given),inactive

row,Structure (SMILES),Potency
1,CC(=O)N1CCCc2cc(S(=O)(=O)N(Cc3ccccc3)C(C)C)ccc21,inactive
2,Cc1cccc(Nc2ncc(NC(=O)c3cccc(F)c3)c(Nc3cccc(C)c3)n2)c1,5.85 µM (active)
3,O=C(CN1C(=O)C(c2ccc(F)cc2)=NC12CCCCCC2)Nc1ccccc1Cl,inactive
4,CCn1c(CN2CCC(C)CC2)nc2cc(NC(=O)c3ccccc3[N+](=O)[O-])ccc21,inactive
5,CCc1ccc(CNc2ncc(-c3cccc(OC)c3)n2C)cc1,inactive
6,COc1cc(OC)c(NS(=O)(=O)c2ccc3c(c2)CCCN3C(C)=O)cc1Cl,inactive
7,COc1cc(NC(=O)CSc2ccc(-c3ccccn3)nn2)cc(OC)c1,inactive
8,COc1cc(Br)ccc1C1C(C(=O)Nc2ccc(C)cc2C)=C(C)Nc2nnnn21 (stereo not given),inactive
9,O=C(NCc1ccccc1)c1ccc2c(c1)N(Cc1ccccc1F)C(=O)c1ccccc1S2=O (stereo not given),inactive
10,O=C(CCn1cnc2onc(-c3ccc(F)cc3)c2c1=O)Nc1ccc(F)c(Cl)c1,inactive
11,CC/C(=C(\c1ccccc1)c1ccc(OCCN(C)C)cc1)c1ccccc1,inactive
12,Cc1ccc(NC(=O)c2ccc(CN3CCN(C)CC3)cc2)cc1Nc1nccc(-c2cccnc2)n1,inactive
13,O=C(CS(=O)(=O)c1cccc2nsnc12)NCc1ccc(Cl)cc1,inactive
14,O=S(=O)(NCC(c1ccco1)N1CCN(c2ccc(F)cc2)CC1)c1ccccc1 (stereo not given),inactive
15,O=C(Nc1ccc2nc(SCC(=O)N3CCCc4ccccc43)sc2c1)c1ccccc1F,inactive
16,CCOc1ccc(NC(=O)CN2C(=O)C(c3ccc(Cl)cc3)=NC2(C)C)cc1,inactive
17,Cc1ccccc1C(=O)N1CCN(CCc2ccccn2)CC1,inactive
18,Cc1cccc(OCc2ccc(-c3nc(C#N)c(NCCN(C)C)o3)o2)c1,inactive
19,CCCCN(C)CCNC(=O)c1cc2c(=O)n(C)c3ccccc3c2n1C,inactive
20,COC(=O)c1ccccc1NC(=O)c1nc(S(=O)(=O)Cc2cccc(C)c2)ncc1Cl,5.21 µM (active)

# Reference: PubChem BioAssay AID651789 (National Center for Advancing Translational Sciences (NCATS), 2012)
